Screens from PubChem.
IL1B secr inh = inhibitors of inflammasome signaling (IL-1 beta secretion). THP-1 LPS/ATP IL-1B secretion, AlphaLISA, 16 h; stronger effect = lower value. activity change, % at 57.5 µM. hit rate 4.7% among 360,000. AID 743279; in the data active = activity change below about -50%; inconclusive = mostly about -30% to -49%
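THP-1 cells pretreated 1 hr with compounds (up to 57.5 uM final), then stimulated with LPS (250 ng/mL final) plus ATP (1.25 mM final); secreted IL-1B measured by AlphaLISA after 16 hr, decreased signal indicating inhibition.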
DT40 TDP1 CPT = DT40-hTDP1 cell growth loss with CPT; hit rate 12% among 420,000; AID 686979; chicken DT40 Tdp1-/-;hTDP1 cells + 20 nM CPT, ATP luminescence, 48 h; Potency, µM (series often up to 46.2 µM), for inactives: at the highest dose activity change, negative = growth inhibition, most hits filed as inhibitors; note: potency is the fitted concentration of half-maximal effect; nearly all actives have a fitted effect of over 55% in size
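Chicken DT40 Tdp1-/- cells complemented with human TDP1, 400 cells/well, exposed to compounds plus 20 nM camptothecin for at least 48 h at 37 C; viability read as ATP content by CellTiter-Glo luminescence.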
HT1080NT lethal = kills 2HG-producing HT-1080-NT fibrosarcoma cells | HT-1080-NT fibrosarcoma viability, CellTiter-Glo ATP luminescence, 48 h | Potency, µM (highest dose often 46.1 µM), for the others: top-dose activity, negative = less viability, actives largely listed as cytotoxic | hit rate 1.6% among 360,000;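 note: NT is the 2HG producing partner of a matched IDH1 knockdown line; potency is the fitted concentration of half-maximal effect; 0% = DMSO-treated cells and -100% = media-only wells without cells; nearly all actives have a fitted effect of over 55% in size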
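Viability of the 2HG-overproducing fibrosarcoma line after 48 hours of compound exposure at 37 degrees C was determined by luminescence with CellTiter-Glo, and concentration-effect curves were then fitted and categorized.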
HT1080 IDH1KD tx = HT-1080 IDH1 knockdown cell toxicity (counter line). HT-1080 IDH1 knockdown viability, ATP luminescence, 48 h. hit rate 2% among 360,000. Potency, µM (series often up to 46.1 µM), for inactives: at the highest dose activity, negative = toxicity, most hits filed as cytotoxic;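 note: potency is the fitted concentration of half-maximal effect; 0% = DMSO wells and -100% = cell-free medium wells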
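After a 2 h attachment period, IDH1KD HT-1080 cells took pin-transferred compound for 48 h at 37 °C; ATP-based luminescence after 10 min room-temperature reagent incubation reported viability.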
ELG1 DNA repair = blocks ELG1-dependent DNA repair in HEK293T cells. HEK293T ELG1-luciferase reporter, luminescence, 16 h; DNA damage induced by 5-fluorouridine. Potency, µM (doses to about 46.1 µM), without a hit: at the top dose activity change, negative = inhibition, actives largely listed as inhibitors. hit rate 2.3% among 330,000. AID 504467; note: potency is the fitted concentration of half-maximal effect; nearly all actives have a fitted effect of over 55% in size
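Cells (2,000 per well) received 5-fluorouridine plus test compound or DMSO and were incubated 16 hr at 37 °C, 5% CO2. Luciferase activity was read by luminescence 30 min after ONE-Glo addition; signal suppression marked inhibition of damage-induced ELG1 function.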
TDP1 cell noCPT = qHTS for Inhibitors of human tyrosyl-DNA phosphodiesterase 1 (TDP1): qHTS in cells in absence of CPT; DT40 Tdp1-/- hTDP1 cells, no CPT, ATP luminescence, 48 h; Potency, µM (series often up to 46.2 µM), inactives show at the top dose activity change, negative = growth inhibition, usual class: inhibitors; hit rate 15% among 420,000; note: potency is the fitted concentration of half-maximal effect; nearly all actives have a fitted effect of over 55% in size
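Stably hTDP1-transfected Tdp1-null chicken DT40 cells were treated with library compounds minus camptothecin and grown for at least 48 hr at 37 °C, after which cellular ATP was quantified by luminescence.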
The depositor's hits bear a star; ? = inconclusive; · = not tested or not shown; [ ] = dose if it differs, or a comment. A selection: hits, their analogues and other compounds. The true share with any hit is near 19%. Unless noted, calls come from the whole dose curve; as a rule, active = well fitted curve in the direction sought with a large enough effect; inconclusive = small, poorly fitted or top-dose-only effect, or another doubt; inactive = no such curve, though single readings can be large; an effect the other way counts as inactive or inconclusive. Unless noted, % is set by controls: 0 for no effect and ±100 for the full control effect.

SMILES	IL1B secr inh	DT40 TDP1 CPT	HT1080NT lethal	HT1080 IDH1KD tx	ELG1 DNA repair	TDP1 cell noCPT
COC(=O)[C@@H]1CCCN1C(=O)c1c(OC)cc(=O)n2c1CCN(Cc1ccc3cccnc3c1)CC2	·	0%	·	·	·	-4%
COc1cc(/C=N/N=C2\CC3CCC2(C)C3(C)C)ccc1O (stereo unspecified)	-13	-10%	-19%	-1%	·	0%
COc1ccc(C(=O)CCS(=O)(=O)c2ccc(C)cc2)cc1	?	2.6µM*	8%	?	3%	2.3µM*
CCOC(=O)c1c(C)[nH]c(C)c1S(=O)(=O)N1CCC(C(=O)NCc2ccc(OC)cc2)CC1	·	-6%	·	·	·	-11%
CCn1c(C)nc2cc(S(=O)(=O)C(F)F)ccc21	14	-9%	8%	-1%	30%	-1%
COc1ccc2nc(NC(=O)c3ccc(S(=O)(=O)N4CCCC(C)C4)cc3)sc2c1 (stereo unspecified)	·	16µM*	·	·	·	12µM*
C/C(=N\NC(=S)NCCc1ccccc1)c1ccc(Cl)cc1	0	?	-4%	-19%	?	?
Cc1cc(C)c(C#N)c(N2CCN(c3ccccc3F)CC2)n1	42	7%	1%	1%	-14%	-8%
Nc1nc(Nc2ccccc2)nc(NCc2ccccc2)c1[N+](=O)[O-]	-69*	?	?	16µM*	21µM*	?
Cc1ccc(NC(=O)c2ccccc2)cc1	?	-6%	-6%	-5%	?	-17%
CO/N=C(/C)CCS(=O)(=O)c1ccccc1	15	-4%	-1%	8%	8%	1%
CC(C)c1ccc(CNc2nc(NCC3CC3)nc3ccsc23)cc1	-30	9.2µM*	23µM*	18µM*	·	10µM*
CCCCCCc1ccc(OC(=O)c2ccncc2)cc1	5	-19%	0%	2%	-7%	-23%
O=C(/C=C/c1ccco1)Nc1nc(-c2ccccn2)cs1	124	7.3µM*	-17%	-19%	?	7.3µM*
CCOC(=O)Nc1cc2c(cc1[N+](=O)[O-])-c1ccccc1C2=O	16	?	0%	4%	·	-7%
Cc1ccccc1NC(=O)c1c(C)oc2ccc(O)c(CN3CCC(C)CC3)c12	·	16µM*	·	·	·	23µM*
COC(=O)[C@@H]1CCCN1C(=O)c1c(OC)cc(=O)n2c1CCN(Cc1ccc3nsnc3c1)CC2	·	1%	·	·	·	-15%
COc1cc(/C=N/NC(=O)c2cc3ccccc3[nH]2)ccc1O	-7	4%	-10%	-8%	-5%	-2%
O=C(c1cccc(Cl)c1)N1CCC(=O)N([C@H](COCc2cccc(Cl)c2)Cc2ccccc2)CC1	?	?	?	16µM*	·	23µM*
Cc1oc(-c2cccc(Cl)c2)nc1CN1CCC(C(=O)NCCCN2CC(C)CC(C)C2)CC1 (stereo unspecified)	-10	?	4%	-1%	?	21µM*
C=CCOc1c(CNn2nnnc2N)cccc1OC	9	-6%	10%	17%	5%	-11%
COc1ccc(/C=N/NC(N)=S)cc1OC(=O)c1cccc2ccccc12	-8	15µM*	-29%	?	?	18µM*
COC(=O)[C@H]1C[C@H](OC(=O)Nc2c(C)noc2C)[C@@]2(O)CN(S(=O)(=O)c3ccc(C)cc3)CC2[C@H]1C(=O)OC (stereo partly specified)	-13	-22%	14%	6%	·	?
Cc1ccc(NC(=O)CCCCCN2C(=O)[C@@H]3Cc4ccccc4CN3C2=O)c(C)c1	?	?	19%	12%	-27%	?
Cc1cc(-c2ccc(C(C)C)c(S(=O)(=O)N3CC(=O)Nc4ccccc43)c2)on1	5	-27%	-25%	?	17%	-1%
COc1ccc(C)cc1-n1nnnc1SCc1nc(N)nc(N(C)C)n1	-12	4.6µM*	?	?	·	6.5µM*
Cc1ccc2[nH]cc(C(c3ccccc3)c3ccc(Cl)s3)c2c1 (stereo unspecified)	·	?	·	·	·	15µM*
Cc1ccc(CN(Cc2ccco2)C(=O)c2ccccc2Br)o1	·	12µM*	·	·	·	15µM*
